Assay results published in PubChem BioAssay (NCATS).
Records with an inconclusive call do not appear. Active and inactive are the calls of the source. Calls come from the whole dose curve; as a rule, active = well fitted cell-killing curve with a large enough effect; inconclusive = small, poorly fitted or top-dose-only effect, or effect the other way; inactive = no such curve, though single readings can be large or run the other way.

What was measured:
[1] = Quantitative High-Throughput drug screen in 47 multiple myeloma cell lines against the NCATS MIPE library collection: PCM6_Riken cell viability assay (AID 1919870); note: nearly all actives have a fitted effect of over 30% in size
In short: (§1)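 500 cells/well per myeloma line exposed to pinned MIPE 4.0 compounds for 48 h at 37 °C, 5% CO2. Viability read as ATP by CellTiter-Glo luminescence, normalised to DMSO-only (100%) and media-only (0%) wells.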

[2] = Quantitative High-Throughput drug screen in 47 multiple myeloma cell lines against the NCATS MIPE library collection: RPMI8226_ATCC cell viability assay (AID 1919871); note: nearly all actives have a fitted effect of over 30% in size
In short: as §1

[3] = Quantitative High-Throughput drug screen in 47 multiple myeloma cell lines against the NCATS MIPE library collection: OPM2_DSMZ cell viability assay (AID 1919872); note: nearly all actives have a fitted effect of over 30% in size
In short: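 We plated 500 myeloma cells per well, pinned in MIPE 4.0 compounds, and incubated for 48 hours at 37C. ATP was then quantified with CellTiter-Glo, with DMSO and media-only wells defining 100% and 0%.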

[4] = Quantitative High-Throughput drug screen in 47 multiple myeloma cell lines against the NCATS MIPE library collection: KMS11_JCRBsus cell viability assay (AID 1919873); note: nearly all actives have a fitted effect of over 50% in size
In short: as §1

[5] = Quantitative High-Throughput drug screen in 47 multiple myeloma cell lines against the NCATS MIPE library collection: KMS28BM_JCRB cell viability assay (AID 1919874); note: nearly all actives have a fitted effect of over 35% in size
In short: as §1
Potency is the fitted concentration of half-maximal effect.

Row | Structure (SMILES) | Potency [1] | Potency [2] | Potency [3] | Potency [4] | Potency [5]
1 | C[C@H](NC(=O)C(C#N)=Cc1cccc(Br)n1)c1ccccc1 | 2090 nM (active) | 4180 nM (active) | 7430 nM (active) | 5260 nM (active) | 7430 nM (active)
2 | COc1ccc(S(=O)(=O)Nc2cccnc2Nc2ccc(O)cc2)cc1 | 235 nM (active) | 526 nM (active) | 118 nM (active) | 41.8 nM (active) | 33.2 nM (active)
3 | C[N+]1(C)[C@@H]2C[C@@H](OC(=O)C(O)(c3cccs3)c3cccs3)C[C@H]1[C@@H]1O[C@@H]12 | inactive | inactive | inactive | inactive | inactive
4 | CCc1ccc(C(=O)Nc2cc(CN3CCN(C)CC3)cc(C(F)(F)F)c2)cc1C#Cc1cnc2ccnn2c1 | 3720 nM (active) | 20900 nM (active) | 14800 nM (active) | 4690 nM (active) | 4180 nM (active)
5 | Cn1cc(C2=C(c3c4n(c5ccccc35)CCC(CN)C4)C(=O)NC2=O)c2ccccc21 (stereo not given) | 5260 nM (active) | 18700 nM (active) | 18700 nM (active) | 7430 nM (active) | 10500 nM (active)
6 | O=C(C=CC#Cc1cccc(NS(=O)(=O)c2ccccc2)c1)NO | 1660 nM (active) | 2640 nM (active) | 2350 nM (active) | 662 nM (active) | 833 nM (active)
7 | CCN(CC)Cc1ccc2cc(COC(=O)Nc3ccc(C(=O)NO)cc3)ccc2c1 | 833 nM (active) | 1050 nM (active) | 833 nM (active) | 526 nM (active) | 418 nM (active)
8 | CN1[C@H]2CC(OC(=O)[C@@H](CO)c3ccccc3)C[C@H]1[C@H]1O[C@H]12 (stereo not given in full) | inactive | inactive | inactive | inactive | inactive
